In all, about 2,100 compounds went through this assay and about 760 (36%) were called active.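 How the source made its calls: active means thallium-flux fluorescence traces judged by eye to show enhanced or reduced glutamate response, manual score 1 or -1, so both directions (some results past the limit were not filed as active); inactive means the rest, including fluorescent or raised-baseline compounds.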 These entries were drawn from the full list.
Experiment: thallium influx changes without GIRK channels – cell-based, HEK-293 rmGlu8, no GIRK, thallium flux, counter-screen for GIRK activator project, confirmation (AID 623868);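 further: extra codes mark interference with 3 for fluorescent and 4 for baseline rise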
Conditions: thallium flux fluorescence, at 10 µM, actives lie on both sides, codes: 1 enhancer, -1 blocker, 0 none, thallium stimulus containing EC20 glutamate

Compound	manual score
CCNS(=O)(=O)c1cc(S(C)(=O)=O)ccc1Cl	0 (inactive)
CCN(CC)CC(O)COCCC12CC3CC(CC(C3)C1)C2 (stereo not drawn)	0 (inactive)
Cc1ccc(OCCCC(=O)Nc2nccs2)cc1	0 (inactive)
CC(C)N(Cc1nc(-c2ccccc2)no1)C(=O)CSc1ccccc1	0 (inactive)
O=C(CSc1c[nH]c2ccccc12)NCc1ccc2c(c1)OCO2	0 (inactive)
CCSc1nnc(NC(=O)NC(CC)(C(F)(F)F)C(F)(F)F)s1	0 (inactive)
O=C1CC(C(F)(F)C(F)(F)C(F)(F)F)=Nc2ccccc2N1	0 (inactive)
COc1ccc(OC)c(C2C(C(=O)c3cc4ccccc4o3)=C(O)C(=O)N2c2cc(C)on2)c1 (stereo not drawn)	-1 (active)
Cc1nn(CC(=O)Nc2ccc(Cl)c(S(=O)(=O)N(C)C)c2)c(C)c1[N+](=O)[O-]	0 (inactive)
COC(=O)c1c(NC(=S)Nc2ccc(F)cc2[N+](=O)[O-])sc2c1CCCCC2	1 (active)
CCOc1ccc(C(=O)NC(=S)N(Cc2ccccc2)Cc2ccccc2)cc1	1 (active)
CCn1c(-c2cc(-c3cccc(OC)c3)nc3ccccc23)n[nH]c1=S	0.5 (inactive)
O=C(Nc1ccc(SC(F)F)cc1)C12CCC(CC1)C2	0 (inactive)
Cc1nn(-c2ccccc2)c(OC(=O)c2cccs2)c1S(=O)(=O)c1ccccc1	0 (inactive)
O=C(NC(=S)NCc1ccccc1)c1ccccc1F	1 (active)
CC(=O)/C(=N\Nc1ccc(Cl)cc1Cl)Sc1cccc2cccnc12	1 (active)
CCCSc1nnc(Nc2ccccc2C)s1	0 (inactive)
CCCCCCCCc1nc(=S)[nH][nH]1	1 (active)
O=C1c2ccccc2NC(c2ccc(-c3ccc(Br)cc3)o2)N1O (stereo not drawn)	1 (active)
CC(C)(C)c1csc(NC(=O)c2ccc3nccnc3c2)n1	0 (inactive)
CCOC(=O)C(CC)Sc1nnc2cc(C)c3ccccc3n12 (stereo not drawn)	-1 (active)
COc1ccc(-c2nc(C#N)c(NCCCN(C)C)o2)cc1OC	0 (inactive)

Compound	manual score
Fc1ccc(/C=N/n2c(-c3cccs3)n[nH]c2=S)cc1	1 (active)
CCCC(c1c(C)n(C)n(-c2ccccc2)c1=O)c1c(C)n(C)n(-c2ccccc2)c1=O	0 (inactive)
COc1cccc(N2CCN(c3c4c(nc5ncnn35)CCC4)CC2)c1	0 (inactive)
CCOc1ccc(NC(=O)CCC(=O)c2ccc(-c3ccccc3)cc2)cc1	0 (inactive)
O=C(NC(=S)Nc1nc2c(s1)CCCC2)c1ccccc1	0 (inactive)
Cc1cccc2c1nc(-c1ccccc1)n1cnnc21	0 (inactive)
Cc1ccc(C)n1-c1ccc(-c2nnco2)cc1	0 (inactive)
CC(C)(C)c1ccc(OCCON2C(=O)CCC2=O)c(Cl)c1	0 (inactive)
CC(C)NC(=S)N/N=C/c1cc(Br)ccc1O	1 (active)
O=C(NC(=S)Nc1nc2c(s1)CCCC2)c1ccc(C(=O)c2ccccc2)cc1	0 (inactive)
CC(C)N(C(=O)CSc1ncnc2sc(-c3ccccc3)cc12)C(C)C	1 (active)
Cc1cccc(OCC(=O)Nc2ccccc2N2CCN(C(=O)C(C)C)CC2)c1C	-1 (active)
CCc1cccc(NC(=O)CCSCCC(=O)Nc2cccc(CC)c2)c1	0 (inactive)
O=C(NC(Nc1nc2ccc([N+](=O)[O-])cc2s1)(C(F)(F)F)C(F)(F)F)c1ccccc1	1 (active)
O=C1CN(C(=O)CSc2nc3ccccc3c(=O)n2Cc2ccc(F)cc2)c2ccccc2N1	1 (active)
Cc1ccccc1Cn1c(-c2cncs2)nc2ccccc21	0 (inactive)
O=c1c2cc(F)ccc2[nH]c(=S)n1CCCN1CCOCC1	0 (inactive)
Cc1ccc(C(=O)CC(=O)COc2ccc(Cl)cc2)cc1	0 (inactive)
Cc1cc(C)c(NC(=O)c2ccc(S(=O)(=O)N(C)C)cc2)c(C)n1	0 (inactive)
CCOc1ccc(N2C(=O)/C(=C/c3cc(OC)c(OC)c(OC)c3)N(CC(=O)OC)C2=S)cc1	0 (inactive)
COc1cc(OC)c2nc(C)c3c(c2c1)N(c1ccc(O)cc1)CC3	0 (inactive)
C/C(=N\NC(=O)c1csc(C)c1C)c1ccc(Cl)s1	1 (active)

Compound	manual score
CCCCn1c(N)c(C(=S)NC(=O)CC(C)(C)C)c(=O)n(C)c1=O	1 (active)
Cc1ccccc1C(=O)Nc1ccc2nc3n(c(=O)c2c1)CCC3	0 (inactive)
Cc1ccccc1NC(=S)NC(=O)c1cncc(Br)c1	1 (active)
CCOC(=O)/C(=C/C=C1\Sc2ccccc2N1CC)C(C)=O	3 (inactive)
O=c1c(-c2ccc(Cl)cc2)[n+]([O-])c2ccccc2n1O	1 (active)
COC(=O)c1c(NS(=O)(=O)c2ccc(C)cc2)sc2c1CCC(C)C2 (stereo not drawn)	1 (active)
Cc1ccc(NC(=O)Cn2cccc2)cc1Cl	0 (inactive)
CCNC(=S)Nc1nc2c(cc1C(=O)OCC)CCCC2	1 (active)
O=C(NC(=S)N1CCN(Cc2ccc3c(c2)OCO3)CC1)c1ccc(Cl)cc1	1 (active)
CC1CCN(c2ccc(NC(=S)NC(=O)c3ccco3)cc2)CC1	1 (active)
CCCCn1c(N)c(C(=S)NC(=O)CC(C)C)c(=O)n(C)c1=O	1 (active)
c1cc2c(cc1C1=Nn3c(nnc3C3CCCCC3)SC1)OCO2	-1 (active)
Fc1ccccc1/C=N/NC(=S)Nc1ccc(Cl)cc1Cl	0 (inactive)
CCCOc1cccc(OCCSc2nc(C)cc(=O)[nH]2)c1	0 (inactive)
CCOC(=O)c1c(C)c(C(=O)N2CCc3ccccc3C2)c(C)n1CC	0 (inactive)
Cc1cc(CC(C)C)n(-c2nc3ccccc3c(=O)n2OCC(N)=O)n1	0 (inactive)
Cn1cccc1CNC1CCCC1	0 (inactive)
Fc1ccc(/C=N/NC(=S)Nc2ccc(Cl)cc2)cc1F	1 (active)
CCCCn1c(=S)[nH]c2c(oc3ccc(Cl)cc32)c1=O	1 (active)
CCOc1ccccc1C(=O)N1c2ccccc2Sc2ccccc21	0 (inactive)
Cc1ccc(-c2nnc(SCC(=O)Nc3ccc4c(c3)OCCO4)n2N)cc1	0 (inactive)
COC(=O)c1cc2sccc2n1CC(=O)N1CCCc2ccccc21	0 (inactive)

Compound	manual score
O=C(CC(=O)c1cc(Cl)ccc1O)c1ccccc1	1 (active)
CC1(C)Cc2ccccc2C(/C(=N\Nc2cccc(Cl)c2)C(N)=O)=N1	0 (inactive)
CC(C)CNC(=S)NC(=O)c1ccccc1Cl	1 (active)
CCOC(=O)C1=C(C)N=C2SCCC(=O)N2C1c1sccc1C (stereo not drawn)	-1 (active)
COc1ccc(N(CC(=O)NC2CCCC2)C(=O)Cn2nnc(-c3ccc(C)cc3)n2)cc1	0 (inactive)
CCOC(=O)Cn1c(=O)oc2cc(S(=O)(=O)Nc3ccc(N(CC)CC)cc3C)ccc21	0 (inactive)
O=c1oc(-c2ccc(Br)o2)nc2ccccc12	0 (inactive)
Cc1ccc2oc(-c3cccc(NC(=S)NC(=O)c4cccs4)c3)nc2c1	1 (active)
Clc1ccccc1-c1nn2c(COc3ccccc3)nnc2s1	0 (inactive)
O=C(NC(=S)N1CCCc2ccccc21)c1ccc(Br)cc1	1 (active)
CCC(=O)n1nc(-c2cccnc2)nc1NCc1ccc(OC)cc1	-1 (active)
O=C(Nc1ccccc1N1CCCCC1)c1ccccc1F	0 (inactive)
Cc1ccc(-c2[nH]n3c(=O)c4c(nc3c2C)CCCC4)cc1	0 (inactive)
N#CC1=C(N)SC(N)=C(C#N)C1c1c(Cl)cccc1Cl	-1 (active)
Cc1cccc(C(=O)NC(=S)NNC(=O)c2ccc(Cl)cc2)c1	1 (active)
CCOCc1c(C(=O)OCC(=O)Nc2ccc(C)c(S(=O)(=O)N(C)C)c2)oc2ccccc12	0 (inactive)
CC(=O)Oc1ccc2c(c1)Oc1cc(OC(C)=O)ccc1C21OC(=O)c2ccccc21	3 (inactive)
O=C(CNC1CCCCCC1)Nc1ccc(N2CCCC2)cc1	0 (inactive)
CC1(C)Cc2c(sc3[nH]c(=S)n(Cc4ccco4)c(=O)c23)CO1	1 (active)
CC1CSc2ccccc2NC1=S (stereo not drawn)	0 (inactive)
C/C(=N\NC(=O)c1ccccc1O)c1ccc(Br)s1	1 (active)
Cc1ccc2nc(NCc3ccccc3)[nH]c2c1	0 (inactive)

Compound	manual score
N#CC(C#N)=C1C=C2C=C(N3CCCCCC3)CCC2CC1 (stereo not drawn)	3 (inactive)
Cc1ccc(NC2CC(=O)N(CCc3ccccc3)C2=O)cc1 (stereo not drawn)	0 (inactive)
CCCN1C(=O)/C(=C/c2ccc(C)s2)NC1=S	1 (active)
O=C(NN=C1c2ccccc2-c2ccccc21)c1cccc(Br)c1	1 (active)
CCc1nc(SCc2ccc(F)cc2)[nH]c(=O)c1C#N	3 (inactive)
C1CCC2(CC1)OCC1(CO2)COC2(CCCCC2)OC1	0 (inactive)
Fc1cc(F)c2nc(Nc3nc4c(F)cccc4s3)sc2c1	1 (active)
CCOC(=O)c1c(NC(=S)NC)sc2c1CC(C)(C)SC2	1 (active)
COc1cccc2sc(Nc3nnc(-c4cccs4)o3)nc12	1 (active)
COC(=O)C1=C(C)NC(=O)/C1=C\c1ccco1	0 (inactive)
O=C(CCCc1nc(-c2ccc(Cl)cc2)no1)N1CCOCC1	0 (inactive)
COc1ccc2nc(N=Nc3ccc(O)c4ccccc34)sc2c1	0 (inactive)
Cc1ccc(S(=O)(=O)N2CCN(C)CC2)cc1-c1nnc2c3ccccc3c(C)nn12	0 (inactive)
CCCCN(C)C1=CC2=CC(=C(C#N)C#N)CCC2CC1 (stereo not drawn)	3 (inactive)
COc1ccc(-n2c(=O)[nH]cc(C(=O)Nc3ccc(NC(C)=O)cc3)c2=O)cc1	0 (inactive)
O=C1CN(C(=O)CSc2nc3cc(Cl)ccc3c(=O)n2Cc2ccccc2)c2ccccc2N1	1 (active)
O=C(COc1ccccc1F)NC1CCN(Cc2ccccc2)CC1	0 (inactive)
CC1(C)Cc2ccccc2-c2nnc(SCC(=O)Nc3nc4ccccc4s3)n21	0 (inactive)
CCCOc1ccc(/C=N/NC(=O)C(=O)Nc2ccccn2)cc1	1.5 (inactive)
CCOC(=O)Cn1c(=N)n(Cc2ccccc2F)c2ccccc21	0 (inactive)
